Reference: ChEMBL document CHEMBL3988442, “University of Dundee, Small-Polar-MMV Screening Library” (2021)
For some of these results: Results with a measured potency or affinity are listed apart.

How the values were obtained:
Set-up in all cases: scale not given: direction of the effect not stated beside the values
[1] = target: Protein translocase subunit SecA (Escherichia coli (strain K12)) (UniProt P10408); assay: Assay to Identify E. coli SecA ATPase Inhibitors; assay type: functional; conditions: 30 µM
Chain of Protein translocase subunit SecA (Escherichia coli (strain K12)) (P10408 whole entry): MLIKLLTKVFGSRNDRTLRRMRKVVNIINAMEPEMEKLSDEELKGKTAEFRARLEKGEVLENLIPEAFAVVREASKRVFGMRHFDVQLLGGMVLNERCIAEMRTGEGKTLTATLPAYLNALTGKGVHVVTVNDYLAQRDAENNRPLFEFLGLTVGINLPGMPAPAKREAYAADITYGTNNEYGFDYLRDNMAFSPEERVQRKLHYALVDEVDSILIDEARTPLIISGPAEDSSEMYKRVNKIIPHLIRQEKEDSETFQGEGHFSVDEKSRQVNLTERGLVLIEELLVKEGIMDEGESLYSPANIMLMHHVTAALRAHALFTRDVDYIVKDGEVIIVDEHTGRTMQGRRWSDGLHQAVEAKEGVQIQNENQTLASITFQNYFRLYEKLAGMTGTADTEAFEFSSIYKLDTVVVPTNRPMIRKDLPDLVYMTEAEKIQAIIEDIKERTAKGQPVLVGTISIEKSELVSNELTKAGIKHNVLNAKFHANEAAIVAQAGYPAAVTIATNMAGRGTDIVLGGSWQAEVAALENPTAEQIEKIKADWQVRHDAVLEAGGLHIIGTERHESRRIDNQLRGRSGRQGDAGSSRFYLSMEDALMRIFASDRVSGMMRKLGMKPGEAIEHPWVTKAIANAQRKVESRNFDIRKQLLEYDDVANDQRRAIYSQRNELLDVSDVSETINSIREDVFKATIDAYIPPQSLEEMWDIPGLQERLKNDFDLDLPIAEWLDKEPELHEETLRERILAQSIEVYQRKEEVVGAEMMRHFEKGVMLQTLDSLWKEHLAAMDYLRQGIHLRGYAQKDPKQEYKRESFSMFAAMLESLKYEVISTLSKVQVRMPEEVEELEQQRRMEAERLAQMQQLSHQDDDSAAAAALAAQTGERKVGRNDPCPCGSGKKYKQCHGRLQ

[2] = target: T1, Ubiquitin-activating enzyme e1, putative (Leishmania donovani (strain BPK282A1)) (UniProt E9BSI1); assay: Leishmania donovani Ubiquitin Activating Enzyme (LdE1); assay type: functional; conditions: 30 µM
T1 sequence (whole entry): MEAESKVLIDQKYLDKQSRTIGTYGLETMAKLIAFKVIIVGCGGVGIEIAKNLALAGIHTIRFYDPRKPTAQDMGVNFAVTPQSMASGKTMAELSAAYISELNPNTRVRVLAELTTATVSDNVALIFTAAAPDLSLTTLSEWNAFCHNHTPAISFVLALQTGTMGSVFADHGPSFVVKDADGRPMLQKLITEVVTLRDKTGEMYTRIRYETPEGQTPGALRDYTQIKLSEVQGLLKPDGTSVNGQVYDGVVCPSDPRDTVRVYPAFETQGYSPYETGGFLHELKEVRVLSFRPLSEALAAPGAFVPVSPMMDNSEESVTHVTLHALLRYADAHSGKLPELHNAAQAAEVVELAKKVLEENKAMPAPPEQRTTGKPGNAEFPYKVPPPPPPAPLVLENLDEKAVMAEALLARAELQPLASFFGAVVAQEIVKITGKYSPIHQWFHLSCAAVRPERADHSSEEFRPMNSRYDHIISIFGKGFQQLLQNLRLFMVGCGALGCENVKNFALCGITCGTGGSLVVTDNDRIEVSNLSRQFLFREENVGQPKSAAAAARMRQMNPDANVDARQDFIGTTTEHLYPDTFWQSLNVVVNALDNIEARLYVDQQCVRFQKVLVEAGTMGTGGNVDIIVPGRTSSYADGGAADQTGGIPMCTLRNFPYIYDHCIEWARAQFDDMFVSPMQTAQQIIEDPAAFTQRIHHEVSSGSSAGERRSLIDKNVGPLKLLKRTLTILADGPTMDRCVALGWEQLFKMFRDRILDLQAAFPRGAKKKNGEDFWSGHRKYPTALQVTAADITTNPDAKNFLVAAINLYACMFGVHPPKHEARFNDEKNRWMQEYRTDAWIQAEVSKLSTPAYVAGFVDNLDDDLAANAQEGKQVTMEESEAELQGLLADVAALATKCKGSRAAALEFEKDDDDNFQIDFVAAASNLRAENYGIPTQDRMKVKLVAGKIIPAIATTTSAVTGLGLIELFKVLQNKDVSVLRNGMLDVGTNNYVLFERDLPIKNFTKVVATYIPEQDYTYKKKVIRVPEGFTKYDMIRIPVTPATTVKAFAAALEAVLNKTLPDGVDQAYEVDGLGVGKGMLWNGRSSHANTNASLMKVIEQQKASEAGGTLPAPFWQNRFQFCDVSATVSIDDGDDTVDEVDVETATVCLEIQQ

[3] = target: AMP-activated protein kinase, AMPK (Homo sapiens) (UniProt P54646+O43741+P54619+Q9UGJ0+Q9Y478+Q13131+Q9UGI9); assay: AMP-dependent Kinase enzyme assay. An in vitro enzyme assay that detects ADP turnover that is directly proportional to AMPK activity. This uses naive AMPK that is activated during the assay with MK-8722; assay type: functional; conditions: 30 µM
[4] = target: Sialic acid-binding Ig-like lectin 9 (Homo sapiens) (UniProt Q9Y336); assay: Hs-Siglec9 ALPHAscreen SOP 20170721; conditions: 10 µM
Chain of Sialic acid-binding Ig-like lectin 9 (Homo sapiens) (Q9Y336 whole entry): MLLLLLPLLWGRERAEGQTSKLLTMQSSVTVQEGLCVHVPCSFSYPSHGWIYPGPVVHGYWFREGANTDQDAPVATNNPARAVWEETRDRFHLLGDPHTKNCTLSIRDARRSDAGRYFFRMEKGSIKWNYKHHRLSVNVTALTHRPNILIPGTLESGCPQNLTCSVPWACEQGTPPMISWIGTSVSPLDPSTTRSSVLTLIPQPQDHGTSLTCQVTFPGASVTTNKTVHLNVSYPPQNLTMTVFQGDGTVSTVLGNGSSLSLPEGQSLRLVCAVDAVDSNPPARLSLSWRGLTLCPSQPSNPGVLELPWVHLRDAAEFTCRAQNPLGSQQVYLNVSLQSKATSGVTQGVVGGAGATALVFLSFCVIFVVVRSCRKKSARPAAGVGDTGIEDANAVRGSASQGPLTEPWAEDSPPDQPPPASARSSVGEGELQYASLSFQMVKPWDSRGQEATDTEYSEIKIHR

[5] = tested on: Trypanosoma cruzi; assay: Trypanosoma cruzi phosphomannomutase and mannose-1-phosphate guanylyltransferase assay; assay type: functional; conditions: 10 µM
[6] = target: T2, Arginase-2, mitochondrial (Homo sapiens) (UniProt P78540); assay: in vitro enzyme assay to detect the production of urea directly proportional to the activity of Arginase II; assay type: functional; conditions: 33.3 µM; further: in the data most compounds retested in dose-response had high values
T2 sequence (whole entry): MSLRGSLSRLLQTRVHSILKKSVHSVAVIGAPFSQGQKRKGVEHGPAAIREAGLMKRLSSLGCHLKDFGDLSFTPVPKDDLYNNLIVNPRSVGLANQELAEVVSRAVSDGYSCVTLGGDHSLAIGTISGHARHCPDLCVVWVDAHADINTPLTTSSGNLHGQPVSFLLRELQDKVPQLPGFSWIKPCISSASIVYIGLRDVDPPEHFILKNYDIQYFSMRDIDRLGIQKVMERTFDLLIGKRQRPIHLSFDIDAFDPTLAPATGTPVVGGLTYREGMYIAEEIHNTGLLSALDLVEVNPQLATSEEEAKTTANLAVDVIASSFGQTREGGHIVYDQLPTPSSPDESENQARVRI

[7] = target: T3, Proteasome subunit beta (Trypanosoma cruzi) (UniProt O96673); assay: Trypanosoma cruzi proteasome chymotrypsin-like activity (TcProtChymo) assay.; further: in the data most compounds retested in dose-response had high values; assay type: functional; conditions: 9.37 µM
T3 sequence (whole entry): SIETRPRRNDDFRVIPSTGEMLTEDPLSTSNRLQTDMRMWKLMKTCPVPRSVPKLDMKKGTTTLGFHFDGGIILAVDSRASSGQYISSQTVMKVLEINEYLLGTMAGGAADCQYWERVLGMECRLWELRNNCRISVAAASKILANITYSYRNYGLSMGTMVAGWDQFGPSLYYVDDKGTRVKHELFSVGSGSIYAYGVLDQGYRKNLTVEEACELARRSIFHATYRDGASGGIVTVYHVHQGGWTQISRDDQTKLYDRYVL

[8] = species: Homo sapiens; assay: To identify inhibition of the IFN signalling (Jak-Stat) pathway via expression of an eGFP reporter gene under the control of an IFN-stimulated response element (ISRE) containing MxA promoter.; assay type: functional; conditions: 30 µM
[9] = target: T4, Tyrosyl-tRNA synthetase, putative (Trypanosoma cruzi (strain CL Brener)) (UniProt Q4DSP6); assay: Trypanosoma cruzi tyrosyl tRNA synthetase (TcYRS) _High Tyrosine SOP; assay type: functional; conditions: 30 µM; further: in the data most compounds retested in dose-response had high values
T4 sequence (whole entry): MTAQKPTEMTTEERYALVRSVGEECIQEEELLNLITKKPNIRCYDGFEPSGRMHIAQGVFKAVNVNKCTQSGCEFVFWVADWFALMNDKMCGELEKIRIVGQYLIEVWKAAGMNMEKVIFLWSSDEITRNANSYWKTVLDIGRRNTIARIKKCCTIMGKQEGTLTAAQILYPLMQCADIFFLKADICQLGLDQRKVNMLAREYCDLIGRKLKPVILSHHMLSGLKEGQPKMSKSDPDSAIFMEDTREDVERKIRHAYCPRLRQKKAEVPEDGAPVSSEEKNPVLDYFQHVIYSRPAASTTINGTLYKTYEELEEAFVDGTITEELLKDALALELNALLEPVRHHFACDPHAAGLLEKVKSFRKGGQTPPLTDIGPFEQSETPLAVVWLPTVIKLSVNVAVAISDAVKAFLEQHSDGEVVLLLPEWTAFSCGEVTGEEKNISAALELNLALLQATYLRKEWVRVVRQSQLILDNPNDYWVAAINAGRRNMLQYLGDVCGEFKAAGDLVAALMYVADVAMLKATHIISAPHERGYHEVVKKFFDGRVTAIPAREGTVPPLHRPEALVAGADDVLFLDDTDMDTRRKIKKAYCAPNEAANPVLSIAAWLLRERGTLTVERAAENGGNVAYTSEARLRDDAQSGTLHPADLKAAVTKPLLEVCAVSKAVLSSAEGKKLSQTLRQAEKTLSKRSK

[10] = target: T4, Tyrosyl-tRNA synthetase, putative (Trypanosoma cruzi (strain CL Brener)); assay: Trypanosoma cruzi tyrosyl tRNA synthetase (TcYRS) SOP; assay type: functional; conditions: 30 µM
[11] = target: Chromo domain-containing protein 1 (Saccharomyces cerevisiae (strain ATCC 204508 / S288c) (Baker's yeast)) (UniProt P32657); assay: ScCHD-1 Enzyme Inhibition Assay; assay type: functional; conditions: 30 µM; further: in the data most compounds retested in dose-response had high values
Chain of Chromo domain-containing protein 1 (Saccharomyces cerevisiae (strain ATCC 204508 / S288c) (Baker's yeast)) (P32657 whole entry, the tested form may be a part): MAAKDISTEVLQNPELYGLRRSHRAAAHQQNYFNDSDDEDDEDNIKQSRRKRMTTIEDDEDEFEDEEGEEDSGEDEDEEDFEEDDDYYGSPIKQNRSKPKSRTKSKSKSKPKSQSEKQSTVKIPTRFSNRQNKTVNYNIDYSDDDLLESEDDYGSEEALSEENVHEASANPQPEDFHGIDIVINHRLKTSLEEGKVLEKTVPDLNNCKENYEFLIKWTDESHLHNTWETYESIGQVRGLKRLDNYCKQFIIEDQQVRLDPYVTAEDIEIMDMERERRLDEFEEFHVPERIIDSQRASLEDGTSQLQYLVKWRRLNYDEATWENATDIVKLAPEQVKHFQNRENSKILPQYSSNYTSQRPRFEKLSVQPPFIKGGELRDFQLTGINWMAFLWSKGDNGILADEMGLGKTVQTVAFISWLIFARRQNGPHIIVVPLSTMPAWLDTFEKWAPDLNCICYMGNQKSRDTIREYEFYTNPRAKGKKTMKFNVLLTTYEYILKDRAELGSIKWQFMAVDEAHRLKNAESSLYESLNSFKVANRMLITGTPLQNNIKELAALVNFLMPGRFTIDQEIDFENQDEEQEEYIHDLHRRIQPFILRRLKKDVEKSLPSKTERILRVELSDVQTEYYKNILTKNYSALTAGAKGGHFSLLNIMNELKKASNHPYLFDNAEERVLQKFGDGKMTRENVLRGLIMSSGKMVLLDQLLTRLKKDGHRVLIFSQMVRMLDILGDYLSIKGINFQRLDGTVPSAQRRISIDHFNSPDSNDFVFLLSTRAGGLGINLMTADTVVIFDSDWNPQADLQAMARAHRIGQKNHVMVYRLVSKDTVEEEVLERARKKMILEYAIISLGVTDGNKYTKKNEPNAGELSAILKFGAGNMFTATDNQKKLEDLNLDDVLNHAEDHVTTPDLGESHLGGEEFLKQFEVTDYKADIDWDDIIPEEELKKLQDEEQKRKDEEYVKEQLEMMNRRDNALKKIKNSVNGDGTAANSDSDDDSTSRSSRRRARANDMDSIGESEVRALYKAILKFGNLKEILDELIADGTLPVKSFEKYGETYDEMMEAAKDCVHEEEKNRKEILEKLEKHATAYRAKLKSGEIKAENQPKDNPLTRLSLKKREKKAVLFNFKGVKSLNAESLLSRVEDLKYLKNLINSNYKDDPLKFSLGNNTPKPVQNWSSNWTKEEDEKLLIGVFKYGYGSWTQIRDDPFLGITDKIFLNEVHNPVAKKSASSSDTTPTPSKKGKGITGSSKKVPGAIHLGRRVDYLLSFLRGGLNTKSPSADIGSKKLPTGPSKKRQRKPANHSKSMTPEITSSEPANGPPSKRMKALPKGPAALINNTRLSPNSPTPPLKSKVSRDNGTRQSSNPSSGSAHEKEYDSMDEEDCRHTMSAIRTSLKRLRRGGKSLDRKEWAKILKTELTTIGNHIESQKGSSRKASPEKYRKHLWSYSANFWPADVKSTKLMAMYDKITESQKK

Structure (SMILES)	Percent Effect [1]	Percent Effect [2]	Percent Effect [3]	Percent Effect [4]	Percent Effect [5]	Percent Effect [6]	Percent Effect [7]	Percent Effect [8]	Percent Effect [9]	Percent Effect [10]	Percent Effect [11]
CCc1ccc(C(=O)NC2CCN(c3cnn(C)c3)C2=O)o1 (stereo unspecified)	-6.02%	2.7%	-5.86%	6.69%	8.11%	-0.744%	8.84%	-0.708%	3.23%	11.1%	-7.33%
COc1ccc(C2CCCN2C(=O)CCNc2ncccn2)cc1 (stereo unspecified)	-2.77%	0%	-2.54%	0.524%	-1.57%	5%	7.1%	1.66%	1.07%	-5%	-1.55%
Cc1nc(C(C)C)sc1C(=O)NS(=O)(=O)c1ccc(C#N)cc1	-1.22%	8.11%	-3.43%	18.3%	5.99%	9.52%	11.9%	-9.57%	4.76%	9.76%	-5.85%
O=C(c1ccncn1)N1CCO[C@H]2[C@@H](OCc3cccnc3)CC[C@@H]21	-1.55%	8%	-0.169%	5.8%	-3.48%	-23.8%	8.72%	2.92%	-6.25%	7.5%	-6.65%
Cn1ccc(C(=O)NC2CCC23CCN(C(=O)c2ccncc2)CC3)c1 (stereo unspecified)	3.11%	11%	-2.76%	16.4%	-3.17%	0%	13.6%	3.03%	5.21%	13.6%	0.95%
Fc1cccc(Oc2ccc(CNCC3CNc4ccnn4C3)cn2)c1 (stereo unspecified)	-2.95%	13%	-2.17%	5.01%	10.5%	2.85%	8.28%	8.31%	37.9%	43.9%	-12.1%
COCCNC(=O)NCc1ccc(OC(C)C)c(F)c1	-5.47%	10.5%	-1.85%	9.7%	8.5%	-4.68%	5.67%	2.01%	5.42%	13.6%	0.0512%
Cc1ccccc1CS(=O)(=O)CC(=O)NC1CCCCNC1=O (stereo unspecified)	-5.33%	18.2%	-2.46%	11%	4.87%	-4.98%	8.62%	11%	4.85%	21.9%	-8.24%
NC(=O)c1cc(C2CCCN(C(=O)CCc3cscn3)C2)n[nH]1 (stereo unspecified)	-1.95%	0%	9.04%	3.83%	1.69%	-0.356%	1.86%	8.48%	2.91%	2.44%	-5.18%
c1cnnc(N2CCCC(NCc3ccc(-n4cccn4)cc3)C2)c1 (stereo unspecified)	-0.865%	-5.2%	14.6%	4.94%	-0.686%	1.9%	1.7%	20.3%	0.952%	7.06%	-7.51%
CC(=O)N1CCN(S(=O)(=O)c2ccc(C)c(F)c2)CC1	-4.54%	10.5%	2.19%	-1.23%	5.75%	9.47%	13.1%	12.6%	2.13%	15.6%	-3.17%
